This note sets out measurements from PubChem BioAssay (NCI).

The panel holds about 83,000 compounds, 20% with a hit somewhere; the sample as a whole holds those more often.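 How to read the values: 0–100, growth inhibition (40 = 60% inhibited); 0, no net growth; -100 to 0, cell death (-40 = 40% of starting cells died; -100 = all dead).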 Values without a mark were called inactive. Calls of active or inactive are those of the source. How the source made its calls: active means growth percent below 10; inactive means the rest.

Test systems include NCI-H23 lung; NCI-H226 lung; NCI-H322M lung; HOP-62 NSCLC; NCI-H460 lung; HOP-92 NSCLC; NCI-H522 lung; A549/ATCC NSCLC; 786-0 renal; COLO 205 colon; DU-145 prostate; K-562 leukemia; MALME-3M melanoma; MDA-MB-231 breast; RXF 393 renal; SF-268 CNS; SF-295 CNS; SF-539 CNS; UACC-257 melanoma; M14 melanoma.
What all share (assay): NCI-60 one-dose screen, 48 h (100 = growth as untreated, 0 = no growth, -100 = all killed)
Holding throughout (conditions): 10 µM unless noted

Turning to `O=C1CCC23OC(C(O)c4ccccc4N12)C1C(Br)=NOC13` (stereo not given), the growth was 99.1% in the test with NCI-H23 lung; 110% with NCI-H226 lung; 107% with NCI-H322M lung; 96.8% in the test on HOP-62 NSCLC; 110% in the test with NCI-H460 lung; 109% in the test with HOP-92 NSCLC. Also, the growth was 99.9% in the test on NCI-H522 lung; 99.7% in the test with A549/ATCC NSCLC; 94.6% with 786-0 renal; 108% in the test on COLO 205 colon; 107% in the test with DU-145 prostate; 96.3% in the test with K-562 leukemia. Also, the growth was 102% with MALME-3M melanoma; 105% in the test on MDA-MB-231 breast; 114% with RXF 393 renal; 91.9% with SF-268 CNS; 106% with SF-295 CNS; 93.3% in the test on SF-539 CNS. In addition, the growth in the test on UACC-257 melanoma was 98.1%; in the test on M14 melanoma it was 104%.
With `COC(=O)c1nc(-c2ccccc2)oc1S(=O)(=O)n1nc(C)cc1N`, the growth is 92.1% with NCI-H23 lung; 110% with NCI-H226 lung; 91.8% in the test with NCI-H322M lung; 97% with HOP-62 NSCLC; 96.9% in the test on NCI-H460 lung; 49.5% in the test on HOP-92 NSCLC. The growth with NCI-H522 lung was -25.8% (active); in the test with A549/ATCC NSCLC, 94.9%; in the test with 786-0 renal it was 80.6%; in the test with COLO 205 colon it was -63.9% (active); in the test on DU-145 prostate, 92.5%; in the test with K-562 leukemia, 3.02% (active). Further, the growth with MALME-3M melanoma is -37.1% (active); in the test with MDA-MB-231 breast, 92.7%; in the test with RXF 393 renal, 104%; in the test with SF-268 CNS it was 83.2%; with SF-295 CNS, 95.4%; with SF-539 CNS it was 76.1%. Further, the growth in the test with UACC-257 melanoma is 83.3%; in the test with M14 melanoma, 67.1%.
Turning to `CCOC(=O)c1cnn(-c2nc(-c3ccc(F)cc3)c(C#N)c(N3CCOCC3)n2)c1N`, the growth in the test with NCI-H23 lung was 103%; in the test on NCI-H226 lung it was 92.1%; in the test with NCI-H322M lung, 105%; in the test on HOP-62 NSCLC it was 111%; in the test on NCI-H460 lung, 100%; in the test on HOP-92 NSCLC, 98.7%. Besides, the growth is 90.6% in the test on NCI-H522 lung; 93.9% in the test on A549/ATCC NSCLC; 82.5% in the test with 786-0 renal; 107% in the test on COLO 205 colon; 102% in the test with DU-145 prostate; 91.8% with K-562 leukemia. Moreover, the growth in the test with MALME-3M melanoma is 107%; with MDA-MB-231 breast, 107%; in the test on RXF 393 renal, 122%; in the test on SF-268 CNS, 98.7%; in the test on SF-295 CNS it was 101%; with SF-539 CNS, 97.2%. The growth in the test on UACC-257 melanoma and in the test on M14 melanoma was 106% throughout.
`NCCN1CCNCC1`: the growth in the test with NCI-H23 lung is 94.6%; with NCI-H226 lung it was 89.6%; with NCI-H322M lung, 116%; in the test on HOP-62 NSCLC, 103%; in the test on NCI-H460 lung, 108%; in the test on HOP-92 NSCLC, 100%. Also, the growth in the test on NCI-H522 lung was 91.4%; in the test on A549/ATCC NSCLC it was 102%; in the test on 786-0 renal, 101%; in the test on COLO 205 colon, 122%; in the test with DU-145 prostate, 104%; in the test with K-562 leukemia, 106%. The growth in the test on MALME-3M melanoma is 109%; in the test on MDA-MB-231 breast, 105%; with RXF 393 renal it was 135%; in the test with SF-268 CNS, 102%; in the test with SF-295 CNS, 109%; with SF-539 CNS it was 95.6%. In addition, the growth in the test with UACC-257 melanoma is 25.9%; in the test on M14 melanoma it was 101%.
As for `O=C(CCCC(=O)Nc1ccc(-n2nnc3cc(Cl)c(Cl)cc32)cc1)Nc1ccc(-n2nnc3cc(Cl)c(Cl)cc32)cc1`, the growth in the test with NCI-H23 lung is 40.2%; in the test on NCI-H226 lung, 49.9%; with NCI-H322M lung, 59.9%; in the test on HOP-62 NSCLC, 28%; with NCI-H460 lung, 14.9%; in the test on HOP-92 NSCLC it was 77.6%. The growth is 37.4% in the test with NCI-H522 lung; 34% in the test on A549/ATCC NSCLC; 49.6% in the test with 786-0 renal; 72.2% with COLO 205 colon; 33.6% in the test with DU-145 prostate; 54.8% with K-562 leukemia. The growth in the test on MALME-3M melanoma was 48.2%; with MDA-MB-231 breast it was 49.9%; with RXF 393 renal, 48.1%; in the test with SF-268 CNS, 60.8%; with SF-295 CNS it was 53.1%; in the test with SF-539 CNS, 56.7%. Further, the growth is 66.5% in the test on UACC-257 melanoma and 68% in the test on M14 melanoma.
For `COc1ccc(C(=O)c2cc(OC)c(C)c(OC)c2)cc1OC(=O)CCl`, the growth with NCI-H23 lung was 27.4%; in the test with NCI-H226 lung, 104%; with NCI-H322M lung, 44%; in the test with HOP-62 NSCLC, 30.2%; in the test with NCI-H460 lung, 7.36% (active); in the test with HOP-92 NSCLC it was 75.8%. Further, the growth is 16.2% with NCI-H522 lung; 28.5% in the test on A549/ATCC NSCLC; 42% with 786-0 renal; 80.8% in the test on COLO 205 colon; 12.7% in the test on DU-145 prostate; 9.2% (active) in the test with K-562 leukemia. The growth is 69.2% with MALME-3M melanoma; 30.3% with MDA-MB-231 breast; 18.4% in the test on RXF 393 renal; 44.9% with SF-268 CNS; 17.6% in the test with SF-295 CNS; -7.95% (active) in the test on SF-539 CNS. Further, the growth in the test with UACC-257 melanoma was 60.3%; in the test on M14 melanoma, 6% (active).
With `O=C(Nc1ccc2ncnc(Nc3cccc(C(F)(F)F)c3)c2c1)c1cccs1`, the growth in the test with NCI-H23 lung was 30.2%; in the test with NCI-H226 lung, 67.6%; in the test on NCI-H322M lung it was 40.7%; with HOP-62 NSCLC, 58.4%; in the test on NCI-H460 lung it was 22.5%; with HOP-92 NSCLC it was 67.6%. Besides, the growth with NCI-H522 lung is 33.8%; in the test on A549/ATCC NSCLC, 32.4%; in the test with 786-0 renal, 57%; in the test with COLO 205 colon it was 24.1%; in the test with DU-145 prostate it was 39.6%; in the test with K-562 leukemia, 26.3%. In addition, the growth in the test on MALME-3M melanoma is 106%; in the test with MDA-MB-231 breast, 54.3%; in the test on RXF 393 renal, 66.2%; in the test with SF-268 CNS it was 51.4%; in the test on SF-295 CNS it was 44%; with SF-539 CNS, 87.7%. Further, the results for the growth with UACC-257 melanoma and with M14 melanoma were 103% and 49.5%, respectively.
Take `CCN1CCN(Cc2ccc(NC(=O)c3cccc(C#Cc4cccc5[nH]nc(N)c45)c3)cc2C(F)(F)F)CC1`: the growth is -42.9% (active) in the test with NCI-H23 lung; 16.6% in the test on NCI-H226 lung; -49.6% (active) with NCI-H322M lung; -76.4% (active) in the test on HOP-62 NSCLC; -72.2% (active) in the test on NCI-H460 lung; -62.7% (active) with HOP-92 NSCLC. Further, the growth is -84.7% (active) in the test with NCI-H522 lung; -91.2% (active) in the test with A549/ATCC NSCLC; -81.6% (active) in the test on 786-0 renal; -76.2% (active) in the test on COLO 205 colon; -70% (active) in the test with DU-145 prostate; -43.8% (active) in the test with K-562 leukemia. Moreover, the growth was -71.4% (active) with MALME-3M melanoma; -85% (active) in the test with MDA-MB-231 breast; -92% (active) in the test on RXF 393 renal; -41.5% (active) in the test with SF-268 CNS; -88.4% (active) with SF-295 CNS; -98% (active) in the test on SF-539 CNS. Further, the growth in the test on UACC-257 melanoma was -75.7% (active); in the test on M14 melanoma, -83.5% (active).
